A selection: hits, their analogues and other compounds. The true share with any hit is near 1.8%.
Granule exo inh – LAMP-1 surface exposure blockers, TALL-104 cells – cell-based, flow cytometry, MLPCN library, primary screen. inhibition, % at 10 µM. TALL-104 LAMP-1 surface exposure; cells stimulated with thapsigargin and PMA. actives 0.66% (n = 360,000). AID 651702, 2012;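 active = inhibition above about 55%, limit read from the data; inconclusive = no clear call, values can overlap the other calls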
ABCB6 inh MLPCN – ABCB6 transporter inhibitors, primary screen, K562-ABCB6 cells, flow cytometry, MLPCN library; fluorescence ratio to DMSO, % at 10 µM; K562-ABCB6 porphyrin accumulation, 1 h; hits give low values; actives 0.19% (n = 360,000); AID 602162, 2011; ATP-binding cassette sub-family B member 6 (Homo sapiens), Q9NP58;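 active = fluorescence ratio to DMSO below 75%, the collection mean minus 3 SD; inconclusive = too few cells collected in the well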;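 note: signal is porphyrin accumulated inside mitochondria; lower ratio means ABCB6 inhibition with less porphyrin fluorescence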
Target sequence (Q9NP58 whole entry, looked up): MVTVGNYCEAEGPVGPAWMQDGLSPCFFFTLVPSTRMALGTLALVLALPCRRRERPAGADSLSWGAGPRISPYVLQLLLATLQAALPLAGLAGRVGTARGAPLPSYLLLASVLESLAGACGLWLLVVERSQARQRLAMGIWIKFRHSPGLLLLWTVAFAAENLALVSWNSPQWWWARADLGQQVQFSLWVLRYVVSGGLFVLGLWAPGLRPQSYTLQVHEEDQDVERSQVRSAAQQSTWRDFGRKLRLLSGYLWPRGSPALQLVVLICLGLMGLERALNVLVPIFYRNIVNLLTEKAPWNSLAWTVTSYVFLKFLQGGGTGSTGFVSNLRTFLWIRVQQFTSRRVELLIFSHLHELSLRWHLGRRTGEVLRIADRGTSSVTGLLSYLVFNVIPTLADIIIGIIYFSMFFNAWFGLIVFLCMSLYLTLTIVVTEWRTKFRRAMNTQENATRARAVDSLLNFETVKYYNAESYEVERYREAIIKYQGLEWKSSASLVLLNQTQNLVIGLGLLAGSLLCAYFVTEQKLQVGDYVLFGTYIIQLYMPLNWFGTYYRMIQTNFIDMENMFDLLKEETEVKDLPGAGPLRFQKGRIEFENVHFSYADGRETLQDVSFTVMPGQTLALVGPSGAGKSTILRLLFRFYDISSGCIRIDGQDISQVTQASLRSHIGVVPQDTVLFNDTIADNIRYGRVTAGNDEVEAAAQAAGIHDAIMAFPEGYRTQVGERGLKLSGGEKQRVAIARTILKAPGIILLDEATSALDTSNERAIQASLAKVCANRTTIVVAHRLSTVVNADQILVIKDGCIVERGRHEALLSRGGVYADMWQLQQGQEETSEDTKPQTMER
Myeloid diff MLP – induction of myeloid progenitor differentiation, primary screen, cell-based, flow cytometry, MLPCN library. ER-HoxA9 myeloid progenitors, lysozyme-GFP differentiation. calls only at 10 µM. actives 1% (n = 360,000);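 active = normalized GFP-positive differentiation at or above the plate's own cutoff, the solvent-only control mean plus 3 SD; inconclusive = no clear call, values can overlap the other calls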;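 note: cells exposed to compound for four days before flow analysis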
Numbers stand for hits; – = inactive; ? = inconclusive; · = no result given; + = active, no number.

SMILES	Granule exo inh	ABCB6 inh MLPCN	Myeloid diff MLP
COc1ccc(C(=O)Nc2cc(-c3ccccc3)nn2-c2ccccc2F)cc1	–	–	+
O=C(NC1CCN(Cc2ccccc2)CC1)C1CCN(c2nnc(-n3cccc3)s2)CC1	–	–	?
CC(CN1CCC(O)CC1)c1ccccc1 (centres undefined)	–	–	·
O=C(NC1CC2CCCC(C1)N2C(=O)Nc1ccccc1F)C1CC1 (centres undefined)	–	–	·
CCN(CC)c1ccc(C=C(c2nnnn2-c2ccccc2)c2nnnn2-c2ccccc2)cc1	–	–	–
CCCN(CC(=O)Nc1ccccc1C)C(=O)c1ccc(N2CCCC2=O)cc1	–	–	–
COc1ccccc1NCCC(=O)OCC(=O)Nc1ccccc1Cl	–	–	–
O=C(/C=C/c1ccc([N+](=O)[O-])s1)N1CCCCC1	–	–	?
CCn1cc(C(=O)O)c(=O)c2cc(F)c(N3CCN(C(=S)NC(=O)c4ccc(F)cc4)CC3)cc21	–	–	–
Cc1cc(C(=O)O)c2ccccc2n1	–	–	+
O=C(c1ccc(S(=O)(=O)N2CCOCC2)cc1)N1CCN(c2ccccc2F)CC1	–	–	–
O=c1c2c(nc3nc(NCc4ccc(Cl)cc4)[nH]n13)CCC2	–	–	–
CC(c1ccc(F)cc1)n1c(-c2cccs2)n[nH]c1=S (centres undefined)	–	–	–
C=CCn1c(C)cc(-c2csc(NC)n2)c1C	–	–	+
Cc1cc(SCC(=O)Nc2cccc(S(=O)(=O)NC3=NCCCCC3)c2)c(C)cc1Br	–	–	+
CCC(=O)Nc1c(C#N)c2nc3ccccc3nc2n1-c1ccc(C)cc1	–	–	–
O=S(=O)(c1ccc(S(=O)(=O)N2CCCC2)cc1)N1CCCCCC1	–	–	–
CCOC(=O)N1CCN(S(=O)(=O)N2CCCC(C(=O)NCc3cccc(OC)c3)C2)CC1 (centres undefined)	–	–	+
Cc1cc(C)n(CCC(=O)N2CCCC(N3CCN(c4cccc(Cl)c4)CC3)C2)n1 (centres undefined)	–	–	–
O=C(COc1ccc(Cl)cc1)Nc1cccc(S(=O)(=O)NC2=NCCCCC2)c1	–	–	–
CCOC(=O)/C(C#N)=C\c1ccc(N2CCN(C/C=C/c3ccccc3)CC2)cc1	–	–	+
N#Cc1ccc(-c2cccnc2)nc1SCC(=O)c1ccccc1	–	–	+
COC(=O)c1c(NC(=O)COC(=O)CCNS(=O)(=O)c2ccc(NC(C)=O)cc2)sc(C)c1C	–	–	–
Cc1c(C(=O)NCc2ccc3c(c2)OCCO3)sc(=O)n1Cc1ccc(C(=O)N(C)C)cc1	–	–	–
C=C(C)CN=CC1(C)CCC(C)=CO1 (centres undefined)	–	–	–
SMILES	Granule exo inh	ABCB6 inh MLPCN	Myeloid diff MLP
CCN1/C(=C/c2ccc3cc(C)ccc3[n+]2CC)Sc2ccccc21	–	·	?
CCSc1nc2cc(C(=O)OC)ccc2c(=O)n1CC	–	–	–
O=C(NCc1cc(C(F)(F)F)ccc1Cl)c1cccc2c1C(=O)c1ccc(N3CCC(Cc4ccccc4)CC3)cc1S2(=O)=O	–	–	+
CCN(CC)S(=O)(=O)c1cc(C(=O)c2nccn2C)ccc1Cl	–	–	+
COc1ccc(C(=O)/C=C/c2ccc(OC)c(CN3CCOCC3)c2)cc1	–	–	?
CC(C)Cc1nnc(NC(=O)CCC(=O)N2CCN(c3ccccc3)CC2)s1	–	–	–
COc1ccc(-c2noc(CN(C)C(=O)c3ccoc3C)n2)cc1	–	–	–
COCCNC(=O)C1(C)CCCN(C(=O)c2cnc3ccccc3n2)C1 (centres undefined)	–	–	–
CCN1C(=O)[C@@H]2Cc3c([nH]c4ccccc34)C(c3ccc(OC)cc3)N2C1=S (some centres undefined)	–	–	+
Cn1c(=O)oc2cc(S(=O)(=O)NCC3CCCO3)ccc21 (centres undefined)	–	–	+
CSc1nc(SCC(N)=O)c2c3c(sc2n1)CN(C)CC3	–	–	–
COCCN(C(=O)COC(=O)C12CC3CC(CC(C3)C1)C2)c1c(N)n(Cc2ccccc2)c(=O)[nH]c1=O	–	–	–
CC(=O)/C(N=Nc1ccc(C(=O)O)cc1[N+](=O)[O-])=C(\C)O	–	–	–
CCOc1ccc(-c2nc3n(c(=O)c2C#N)CCCS3)cc1	–	–	+
CCN1C(=O)N[C@@H](CCc2ccccc2)[C@@H](C(=O)OC)[C@H]1C	–	–	+
CC1CCC(=C(C#N)c2nc(-c3cc4ccccc4oc3=O)cs2)CC1 (centres undefined)	–	–	–
CCCCn1c(NC(=O)c2ccccc2)c(C#N)c2nc3ccccc3nc21	–	–	+
Cc1ccc(C)c(CSc2nnc(-c3cccs3)n2Cc2ccco2)c1	–	–	+
Cc1ccc(-n2sc3cc(F)ccc3c2=O)c(C)c1	–	–	–
CSc1ccccc1C(=O)NC1CCCCC1	–	–	–
O=S(=O)(NCc1cn2ccsc2n1)c1ccc(Oc2ccccc2)cc1	–	–	+
Cc1ccc(-n2nnnc2SCC(=O)c2c(N)n(C3CC3)c(=O)[nH]c2=O)cc1	–	–	+
O=C(Nc1cccc(C(=O)N2CCCCC2)c1)C1CCCCC1	–	–	–
CC[C@H](CO)Oc1cc(NCc2ccc(Cl)c(Cl)c2)c2ncn(C(C)C)c2c1	–	–	–
COc1ccccc1CNS(=O)(=O)CCNC1CC1	–	–	–
SMILES	Granule exo inh	ABCB6 inh MLPCN	Myeloid diff MLP
Cc1n[nH]c(C)c1N1C(=O)c2cccc3c(N4CCCCCC4)ccc(c23)C1=O	–	–	+
CC1=C(C(=O)N(C(C)C)C(C)C)CC(CC(=O)NCCc2ccccn2)C(=O)N1Cc1ccc(F)cc1 (centres undefined)	–	–	–
O=C(C[C@H]1C/C=C\C[C@H](NC(=O)OCC2c3ccccc3-c3ccccc32)C(=O)OC[C@@H]2CCCN2C1=O)NCCO	–	–	–
Cn1c(=O)c([N+](=O)[O-])c(Cl)c2ccccc21	71.4	–	?
Cc1ccccc1-c1nc(-c2ccc(NC(=O)c3ccc4c(c3)OCO4)cc2)no1	–	–	+
Cc1nc(S/C(=C/c2ccc(-c3cccc(Cl)c3)o2)C(=O)O)n[nH]1	–	–	+
C=C(C)COc1ccc(-c2n[nH]c(C)c2Oc2ccccc2OC)c(O)c1	74	–	–
O=C(Nc1ccc(F)c(Cl)c1)c1cc(C2CCCN(C(=O)c3cccs3)C2)on1 (centres undefined)	–	–	–
COc1ccc(S(=O)(=O)N2CCC(C)CC2)cc1OC	–	–	–
Cc1cc(=O)c(C(=O)Nc2cccc(C(=O)NC3CC3)c2)nn1-c1ccccc1	–	–	–
O=C(NNS(=O)(=O)c1cccc(Cl)c1Cl)c1cccc(S(=O)(=O)N2CCOCC2)c1	–	–	–
COC(=O)c1ccc(NC(=O)c2cc(-c3ccncc3)nc3ccccc23)cc1	–	–	–
O=C(O)CSc1c(-c2ccccc2)c2cc(Cl)ccc2[nH]c1=O	–	–	–

Bioassay records deposited in PubChem by NMMLSC.
